# Measurements published in PubChem BioAssay (NCI).
# The panel holds about 79,000 compounds, 15% with a hit somewhere; the sample as a whole holds those more often. Values without a mark were called inactive. Active and inactive are the calls of the source. No stated cut-off is given here; in the data, active means growth inhibition above about 70%; inactive means the rest.
# How the values were obtained:
# [1] = NCI Yeast Anticancer Drug Screen. Data for the rad52 strain (AID 147);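 further: 0% = growth of vehicle-treated control cultures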; conditions: S. cerevisiae rad52 mutant growth inhibition, stronger effect = higher value
# Procedure, shortened: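 Screen used a yeast mutant impaired in DNA repair. After compound exposure, growth was measured. Values reflect inhibition compared with vehicle-treated cells.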
# [2] = NCI Yeast Anticancer Drug Screen. Data for the wt1 strain (AID 149);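 further: 0% = growth of vehicle-treated wt1 cultures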; conditions: S. cerevisiae wt1 strain (SPY 50644) growth inhibition, stronger effect = higher value
# Procedure, shortened: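 Using yeast strain wt1, compound-induced growth inhibition was determined against vehicle-treated cultures.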
# [3] = NCI Yeast Anticancer Drug Screen. Data for the rad50EPP+ strain (AID 151);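 further: 0% = growth of vehicle-treated control cultures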; conditions: S. cerevisiae rad50 mutant strain, stronger effect = higher value
# Procedure, shortened: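 Exposing the rad50EPP+ strain to each compound, growth was compared with vehicle-only cultures to give inhibition.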
# [4] = NCI Yeast Anticancer Drug Screen. Data for the mgt1 strain (AID 153); conditions: S. cerevisiae mgt1 mutant growth inhibition, stronger effect = higher value
# Procedure, shortened: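 Genetically defined yeast (mgt1) treated with compound; inhibition of growth expressed against vehicle-treated controls.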
# [5] = NCI Yeast Anticancer Drug Screen. Data for the rad50 strain (AID 155);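 further: 0% = growth of vehicle-only cultures of the same strain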; conditions: S. cerevisiae rad50 strain growth inhibition, stronger effect = higher value
# Procedure, shortened: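 Relative growth inhibition (compound vs vehicle) was measured in yeast with a defined repair-gene alteration.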
# [6] = NCI Yeast Anticancer Drug Screen. Data for the mec2-1 strain (AID 157); conditions: S. cerevisiae mec2-1 strain, stronger effect = higher value
# Procedure, shortened: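 Readout is yeast growth inhibition, normalised to vehicle-treated controls, in the mec2-1 strain exposed to compound.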
# [7] = NCI Yeast Anticancer Drug Screen. Data for the rad14 strain (AID 159);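 further: 0% = growth of vehicle-treated control cultures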; conditions: S. cerevisiae rad14 strain growth inhibition, stronger effect = higher value
# Procedure, shortened: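 Screen for anticancer potential: a yeast strain altered in DNA damage repair is grown with compound, and reduced growth is quantified against vehicle controls.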
# [8] = NCI Yeast Anticancer Drug Screen. Data for the sgs1 mgt1 strain (AID 161);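 further: 0% = growth of cultures given vehicle only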; conditions: S. cerevisiae sgs1 mgt1 strain, stronger effect = higher value
# Procedure, shortened: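 Percent growth inhibition was derived by comparing compound-exposed mutant yeast with vehicle-exposed cultures. The strain carries alterations in DNA damage repair.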
# [9] = NCI Yeast Anticancer Drug Screen. Data for the CLN2oe strain (AID 163);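 further: 0% = growth of vehicle-only control cultures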; conditions: S. cerevisiae CLN2oe strain, stronger effect = higher value
# Procedure, shortened: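 Values reflect how much compound exposure reduced yeast growth, referenced to vehicle-exposed cells. Assay organism is a strain with a defined genetic change affecting cell-cycle control.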
# [10] = NCI Yeast Anticancer Drug Screen. Data for the cln2 rad14 strain (AID 165);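 further: 0% = growth equal to vehicle treated cultures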; conditions: S. cerevisiae cln2 rad14 strain, stronger effect = higher value
# Procedure, shortened: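 Relative to vehicle controls, growth inhibition of compound-treated cln2 rad14 yeast was recorded.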
# [11] = NCI Yeast Anticancer Drug Screen. Data for the bub3 strain (AID 167); conditions: S. cerevisiae bub3 mutant strain, stronger effect = higher value
# Procedure, shortened: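 Screening used yeast with an engineered genetic alteration affecting cell cycle control. Compound-exposed cultures were compared with vehicle cultures, and reduced growth was taken as inhibition.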
# [12] = NCI Yeast Anticancer Drug Screen. Data for the wt2 strain (AID 169);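 further: 0% = growth of vehicle-treated yeast cultures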; conditions: S. cerevisiae wt2 strain growth inhibition, stronger effect = higher value
# Procedure, shortened: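 Values express reduction in yeast growth under compound treatment, referenced to vehicle-treated cells.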
# [13] = NCI Yeast Anticancer Drug Screen. Data for the sgs1 strain (AID 173);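 further: 0% = growth of vehicle-only control cultures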; conditions: S. cerevisiae sgs1 mutant, stronger effect = higher value
# Procedure, shortened: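 Treat defined-mutant yeast with compound; measure growth; calculate inhibition relative to vehicle-treated cells.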
# [14] = NCI Yeast Anticancer Drug Screen. Data for the mlh1 rad18 strain (AID 175); conditions: S. cerevisiae mlh1 rad18 strain growth inhibition, stronger effect = higher value
# Procedure, shortened: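 Test agents were incubated with a yeast strain of defined genotype (DNA damage repair defect). Inhibition of growth was derived by comparison with vehicle-exposed cultures.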
# [15] = NCI Yeast Anticancer Drug Screen. Data for the rad18 strain (AID 177); conditions: S. cerevisiae rad18 mutant growth inhibition, stronger effect = higher value
# Procedure, shortened: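 A genetically defined yeast mutant impaired in DNA damage repair was treated with test compounds, then its growth was measured against cultures receiving vehicle alone.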
# [16] = NCI Yeast Anticancer Drug Screen. Data for the mlh1 strain (AID 171);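 further: 0% = growth of vehicle-treated control cultures of the same strain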; conditions: S. cerevisiae mlh1 strain growth inhibition, stronger effect = higher value
# Procedure, shortened: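 Steps: expose the defined-mutant yeast strain to compound; expose a parallel culture to vehicle; measure growth; express compound effect as inhibition relative to the vehicle culture.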
# [17] = at 5.0 µM (retest, dose inferred, filed as 0.5)
# [18] = at 50.0 µM (retest, dose inferred, filed as 5.0)
compound,measurement,setting,value
N#CSCC1COc2ccccc2O1 (stereo unspecified),growth inhibition,[1]; at 1.2 µM,-43%
same,growth inhibition,[1]; at 3.7 µM,-47%
same,growth inhibition,[1]; at 11.0 µM,-26%
same,growth inhibition,[1]; at 33.0 µM,72% (active)
same,growth inhibition,[1]; at 100.0 µM,98% (active)
same,growth inhibition,[2]; at 1.2 µM,-49%
same,growth inhibition,[2]; at 3.7 µM,-49%
same,growth inhibition,[2]; at 11.0 µM,-28%
same,growth inhibition,[2]; at 33.0 µM,54%
same,growth inhibition,[2]; at 100.0 µM,97% (active)
same,growth inhibition,[3]; at 1.2 µM,-28%
same,growth inhibition,[3]; at 3.7 µM,-18%
same,growth inhibition,[3]; at 11.0 µM,-5%
same,growth inhibition,[3]; at 33.0 µM,83% (active)
same,growth inhibition,[3]; at 100.0 µM,97% (active)
same,growth inhibition,[4]; at 1.2 µM,-25%
same,growth inhibition,[4]; at 3.7 µM,-23%
same,growth inhibition,[4]; at 11.0 µM,-9%
same,growth inhibition,[4]; at 33.0 µM,68%
same,growth inhibition,[4]; at 100.0 µM,97% (active)
same,growth inhibition,[5]; at 1.2 µM,-1%
same,growth inhibition,[5]; at 3.7 µM,1%
same,growth inhibition,[5]; [17],-5%
same,growth inhibition,[5]; at 11.0 µM,8%
same,growth inhibition,[5]; at 33.0 µM,86% (active)
same,growth inhibition,[5]; [18],89% (active)
same,growth inhibition,[5]; at 50.0 µM,88.4% (active)
same,growth inhibition,[5]; at 100.0 µM,98% (active)
same,growth inhibition,[6]; at 1.2 µM,-21%
same,growth inhibition,[6]; at 3.7 µM,-33%
same,growth inhibition,[6]; [17],-27%
same,growth inhibition,[6]; at 11.0 µM,-5%
same,growth inhibition,[6]; at 33.0 µM,87% (active)
same,growth inhibition,[6]; [18],91% (active)
same,growth inhibition,[6]; at 50.0 µM,90.8% (active)
same,growth inhibition,[6]; at 100.0 µM,97% (active)
same,growth inhibition,[7]; at 1.2 µM,-20%
same,growth inhibition,[7]; at 3.7 µM,-12%
same,growth inhibition,[7]; at 11.0 µM,-16%
same,growth inhibition,[7]; at 33.0 µM,20%
same,growth inhibition,[7]; at 100.0 µM,98% (active)
same,growth inhibition,[8]; [17],-25%
same,growth inhibition,[8]; [18],26%
same,growth inhibition,[8]; at 50.0 µM,90.6% (active)
same,growth inhibition,[9]; at 1.2 µM,-11%
same,growth inhibition,[9]; at 3.7 µM,-14%
same,growth inhibition,[9]; at 11.0 µM,-14%
same,growth inhibition,[9]; at 33.0 µM,70% (active)
same,growth inhibition,[9]; at 100.0 µM,98% (active)
same,growth inhibition,[10]; [17],-6%
same,growth inhibition,[10]; [18],85% (active)
same,growth inhibition,[10]; at 50.0 µM,85.3% (active)
same,growth inhibition,[11]; at 1.2 µM,-33%
same,growth inhibition,[11]; at 3.7 µM,-11%
same,growth inhibition,[11]; [17],8%
same,growth inhibition,[11]; at 11.0 µM,-16%
same,growth inhibition,[11]; at 33.0 µM,87% (active)
same,growth inhibition,[11]; [18],94% (active)
same,growth inhibition,[11]; at 50.0 µM,90.9% (active)
same,growth inhibition,[11]; at 100.0 µM,98% (active)
same,growth inhibition,[12]; at 1.2 µM,-50%
same,growth inhibition,[12]; at 3.7 µM,-51%
same,growth inhibition,[12]; at 11.0 µM,-24%
same,growth inhibition,[12]; at 33.0 µM,58%
same,growth inhibition,[12]; at 100.0 µM,96% (active)
same,growth inhibition,[13]; at 1.2 µM,-46%
same,growth inhibition,[13]; at 3.7 µM,-42%
same,growth inhibition,[13]; at 11.0 µM,-8%
same,growth inhibition,[13]; at 33.0 µM,73% (active)
same,growth inhibition,[13]; at 100.0 µM,97% (active)
same,growth inhibition,[14]; [17],5%
same,growth inhibition,[14]; [18],94% (active)
same,growth inhibition,[14]; at 50.0 µM,88.2% (active)
same,growth inhibition,[15]; at 1.2 µM,-21%
same,growth inhibition,[15]; at 3.7 µM,-22%
same,growth inhibition,[15]; at 11.0 µM,17%
same,growth inhibition,[15]; at 33.0 µM,91% (active)
same,growth inhibition,[15]; at 100.0 µM,98% (active)
CN(CCOc1ccc(Cl)cc1)CCOc1ccc(Cl)cc1,growth inhibition,[1]; at 1.2 µM,8%
same,growth inhibition,[1]; at 3.7 µM,18%
same,growth inhibition,[1]; at 11.0 µM,50%
same,growth inhibition,[1]; at 33.0 µM,90% (active)
same,growth inhibition,[1]; at 100.0 µM,99% (active)
same,growth inhibition,[2]; at 1.2 µM,7%
same,growth inhibition,[2]; at 3.7 µM,7%
same,growth inhibition,[2]; at 11.0 µM,10%
same,growth inhibition,[2]; at 33.0 µM,39%
same,growth inhibition,[2]; at 100.0 µM,99% (active)
same,growth inhibition,[3]; at 1.2 µM,4%
same,growth inhibition,[3]; at 3.7 µM,7%
same,growth inhibition,[3]; at 11.0 µM,7%
same,growth inhibition,[3]; at 33.0 µM,3%
same,growth inhibition,[3]; at 100.0 µM,56%
same,growth inhibition,[4]; at 1.2 µM,3%
same,growth inhibition,[4]; at 3.7 µM,13%
same,growth inhibition,[4]; at 11.0 µM,57%
same,growth inhibition,[4]; at 33.0 µM,98% (active)
same,growth inhibition,[4]; at 100.0 µM,99% (active)
same,growth inhibition,[5]; at 1.2 µM,11%
same,growth inhibition,[5]; at 3.7 µM,17%
same,growth inhibition,[5]; [17],13%
same,growth inhibition,[5]; at 11.0 µM,51%
same,growth inhibition,[5]; at 33.0 µM,97% (active)
same,growth inhibition,[5]; [18],97% (active)
same,growth inhibition,[5]; at 50.0 µM,99.2% (active)
same,growth inhibition,[5]; at 100.0 µM,99% (active)
same,growth inhibition,[6]; at 1.2 µM,12%
same,growth inhibition,[6]; at 3.7 µM,16%
same,growth inhibition,[6]; [17],5%
same,growth inhibition,[6]; at 11.0 µM,36%
same,growth inhibition,[6]; at 33.0 µM,93% (active)
same,growth inhibition,[6]; [18],99% (active)
same,growth inhibition,[6]; at 50.0 µM,99.5% (active)
same,growth inhibition,[6]; at 100.0 µM,99% (active)
same,growth inhibition,[7]; at 1.2 µM,28%
same,growth inhibition,[7]; at 3.7 µM,25%
same,growth inhibition,[7]; at 11.0 µM,48%
same,growth inhibition,[7]; at 33.0 µM,99% (active)
same,growth inhibition,[7]; at 100.0 µM,99% (active)
same,growth inhibition,[8]; [17],25%
same,growth inhibition,[8]; [18],99% (active)
same,growth inhibition,[8]; at 50.0 µM,99.7% (active)
same,growth inhibition,[9]; at 1.2 µM,20%
same,growth inhibition,[9]; at 3.7 µM,18%
same,growth inhibition,[9]; at 11.0 µM,50%
same,growth inhibition,[9]; at 33.0 µM,90% (active)
same,growth inhibition,[9]; at 100.0 µM,99% (active)
same,growth inhibition,[10]; [17],11%
same,growth inhibition,[10]; [18],97% (active)
same,growth inhibition,[10]; at 50.0 µM,99.5% (active)
same,growth inhibition,[11]; at 1.2 µM,16%
same,growth inhibition,[11]; at 3.7 µM,23%
same,growth inhibition,[11]; [17],10%
same,growth inhibition,[11]; at 11.0 µM,60%
same,growth inhibition,[11]; at 33.0 µM,97% (active)
same,growth inhibition,[11]; [18],98% (active)
same,growth inhibition,[11]; at 50.0 µM,99.6% (active)
same,growth inhibition,[11]; at 100.0 µM,97% (active)
same,growth inhibition,[12]; at 1.2 µM,8%
same,growth inhibition,[12]; at 3.7 µM,11%
same,growth inhibition,[12]; at 11.0 µM,26%
same,growth inhibition,[12]; at 33.0 µM,89% (active)
same,growth inhibition,[12]; at 100.0 µM,99% (active)
same,growth inhibition,[16]; at 1.2 µM,13%
same,growth inhibition,[16]; at 3.7 µM,17%
same,growth inhibition,[16]; at 11.0 µM,41%
same,growth inhibition,[16]; at 33.0 µM,98% (active)
same,growth inhibition,[16]; at 100.0 µM,99% (active)
same,growth inhibition,[14]; [17],22%
same,growth inhibition,[14]; [18],99% (active)
same,growth inhibition,[14]; at 50.0 µM,99.5% (active)
same,growth inhibition,[15]; at 1.2 µM,14%
same,growth inhibition,[15]; at 3.7 µM,11%
same,growth inhibition,[15]; at 11.0 µM,23%
same,growth inhibition,[15]; at 33.0 µM,80% (active)
same,growth inhibition,[15]; at 100.0 µM,99% (active)
